Laboratory results reported in PubChem BioAssay (NCATS).
Records with an inconclusive call do not appear. Calls of active or inactive are those of the source. The call rests on the fitted dose curve; in most records, active means well fitted inhibition curve with a large enough effect; inconclusive means small, poorly fitted or top-dose-only effect; inactive means flat fitted curve, though single readings scatter.

Key:
HEK293 = test: Cytotoxic Profiling of Annotated Libraries Using Quantitative High-Throughput Screening (AID 1296008); details: Five cell lines viability, CellTiter-Glo ATP luminescence, 48-72 h; max response: active compounds read low; on max response: on the % scale 0 is the no-effect control and ±100 the full control effect
Outline: (§1)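 Compounds were pin-transferred onto cells and incubated 48 or 72 hr at 37 degree Celsius, 95% humidity. CellTiter-Glo was added, plates sat 10 min at room temperature, then ATP-coupled luminescence was imaged as the viability read-out.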

HaCat = test: as above; details: Five cell lines viability, CellTiter-Glo ATP luminescence, 48-72 h; max response: active compounds read low
Outline: as §1

KB-3-1 = test: as above; details: Five cell lines viability, CellTiter-Glo ATP luminescence, 48-72 h; max response: active compounds read low
Outline: as §1

NIH3T3 = test: as above; details: Five cell lines viability, CellTiter-Glo ATP luminescence, 48-72 h; max response: active compounds read low
Outline: as §1

HEK293T = test: qHTS assay to identify novel small-molecules to repurpose for Merkel cell carcinoma treatment (AID 1296009); details: MCC and control cell lines, CellTiter-Glo viability, 72 h; series mostly up to 44.8 µM
Outline: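 qHTS format: cells treated with library compounds in DMSO across 8 (NPC) or 11 (MIPE) concentrations. Readout after 72 hr at 37 degree celsius was CellTiter-Glo luminescence.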
Further: nearly all actives have a fitted effect of over 60% in size.

NC(=O)[C@H]1CCCCc2c1[nH]c1ccc(Cl)cc21
inactive: outcome (HEK293) | max response (HaCat) -14.2% | max response (KB-3-1) 7.59% | max response (NIH3T3) 4.7% | Potency (HEK293T)

CCOC(=O)Nc1nc2ccccc2[nH]1
inactive: outcome (HEK293) | max response (HaCat) -2.18% | max response (KB-3-1) 2.03% | outcome (NIH3T3) | Potency (HEK293T)

CC(C)CC1(C(=O)OCc2ccc(O[C@@H]3O[C@H](CO)[C@@H](O)[C@H](O)[C@H]3O)cc2)CC(=O)OC(C(=O)O)CC(=O)OCC2OC(O1)C(OC(=O)/C=C/c1ccc(O)cc1)C(O)C2O (stereo not given in full)
inactive: outcome (HEK293) | max response (HaCat) -1.08% | max response (KB-3-1) 8.15% | outcome (NIH3T3) | outcome (HEK293T) inactive [at 9.27 µM]

CC1=CC(=O)CC(C)(CO[C@@H]2O[C@H](CO)[C@@H](O)[C@H](O)[C@H]2O)C1(O)/C=C/C(C)=C/C(=O)O (stereo not given in full)
inactive: outcome (HEK293) | max response (HaCat) -0.434% | outcome (KB-3-1) | outcome (NIH3T3) | Potency (HEK293T)

CC1=CC(=O)C2C(C)(C)CC(O)CC2(C)C1CO (stereo not given)
inactive: outcome (HEK293) | max response (HaCat) -3.16% | outcome (KB-3-1) | max response (NIH3T3) 2.39% | Potency (HEK293T)

COC(=O)C1=CO[C@@H](O[C@@H]2O[C@H](CO)[C@@H](O)[C@H](O)[C@H]2O)[C@@H]2[C@@H](C)[C@@H](O)C[C@H]12
inactive: outcome (HEK293) | max response (HaCat) -10.2% | outcome (KB-3-1) | max response (NIH3T3) 2.94% | Potency (HEK293T)

CC(C(=O)O)C1CCC2(C)C3C(=O)C=C4C(CCC(=O)C4(C)C)C3(C)CCC12C (stereo not given)
inactive: outcome (HEK293) | max response (HaCat) -2.22% | outcome (KB-3-1) | outcome (NIH3T3) | Potency (HEK293T)

C[C@@H]1O[C@@H](O[C@H]2[C@H](O[C@H]3CO[C@@H](O[C@H]4CC[C@@]5(C)C(CC[C@]6(C)C5CC[C@]57OC[C@@]8(CC[C@](C)(CO)CC85)[C@H](O)C[C@]76C)C4(C)C)[C@H](O[C@@H]4O[C@H](CO)[C@@H](O)[C@H](O)[C@H]4O)[C@H]3O)O[C@H](CO)[C@@H](O)[C@@H]2O)[C@H](O)[C@H](O)[C@H]1O (stereo not given in full)
inactive: outcome (HEK293) | max response (HaCat) -3.02% | max response (KB-3-1) 5.69% | max response (NIH3T3) 2.44% | outcome (HEK293T) inactive [at 9.27 µM]

CC(C)(OC1OC(CO)C(O)C(O)C1O)C1CCC(O)(CO)C2CC(O)C(C)(O)C2C1 (stereo not given)
inactive: outcome (HEK293) | max response (HaCat) 0.555% | max response (KB-3-1) 2.34% | outcome (NIH3T3) | Potency (HEK293T)

COCCN(C)Cc1ccc2nc3sc(C(=O)N(C)C4CCCCC4)cn3c2c1
inactive: outcome (HEK293) | max response (HaCat) -3.7% | outcome (KB-3-1) | max response (NIH3T3) -0.706% | Potency (HEK293T)

CCC(C)/C=C(C)/C=C/C1=CC2=C(Cl)C(=O)C(C)(OC(C)=O)C(=O)C2=CN1CCCC(=O)O (stereo not given)
inactive: outcome (HEK293) | max response (HaCat) -6.78% | outcome (KB-3-1) | max response (NIH3T3) -0.464% | Potency (HEK293T)

CC(C)[C@@H](C)/C=C/[C@@H](C)[C@H]1CC[C@H]2C3=CC=C4C[C@@H](O)CC[C@]4(C)[C@H]3CC[C@]12C
inactive: outcome (HEK293) | max response (HaCat) -1.06% | outcome (KB-3-1) | max response (NIH3T3) -4.11% | Potency (HEK293T)

CC1(C)CC[C@]2(C(=O)O)CC[C@]3(C)C(=CCC4[C@@]5(C)C[C@@H](O)[C@H](O)C(C)(C)C5CC[C@]43C)[C@@H]2[C@@H]1O (stereo not given in full)
inactive: outcome (HEK293) | max response (HaCat) -22.1% | max response (KB-3-1) 0.492% | max response (NIH3T3) -12.3% | Potency (HEK293T)

CC1=CC(=O)OC(C)(CC(C)(O)C(=O)O)C1 (stereo not given)
inactive: outcome (HEK293) | max response (HaCat) -5.61% | max response (KB-3-1) 6.61% | max response (NIH3T3) 0.862% | Potency (HEK293T)

c1nc(NC2CCCCCC2)c2cc(CNC[C@H]3CCCO3)sc2n1
inactive: outcome (HEK293) | max response (HaCat) -3.62% | max response (KB-3-1) -9.77% | max response (NIH3T3) 3.78% | Potency (HEK293T)

CC(=O)c1c(O)cc2c(c1C)C(=O)CC(O)C2 (stereo not given)
inactive: outcome (HEK293) | max response (HaCat) 1.58% | max response (KB-3-1) 9.72% | max response (NIH3T3) 1.74% | Potency (HEK293T)

C[C@H]1[C@H](C)CC[C@]2(C(=O)O)CC[C@]3(C(=O)O)C(=CCC4[C@@]5(C)CC[C@H](O[C@@H]6O[C@H](C)[C@@H](O)[C@H](O)[C@H]6O)C(C)(C)C5CC[C@]43C)[C@H]12 (stereo not given in full)
inactive: outcome (HEK293) | max response (HaCat) 2.99% | max response (KB-3-1) 1.93% | outcome (NIH3T3) | Potency (HEK293T)

CCNC(=O)[C@@H]1CCCN1C(=O)[C@H](CCCN=C(N)N)NC(=O)[C@H](CC(C)C)NC(=O)[C@@H](C)NC(=O)[C@H](Cc1ccc(O)cc1)NC(=O)[C@H](CO)NC(=O)[C@H](Cc1c[nH]c2ccccc12)NC(=O)[C@H](Cc1cnc[nH]1)NC(=O)[C@@H]1CCC(=O)N1
inactive: outcome (HEK293) | max response (HaCat) -3.68% | max response (KB-3-1) 8.19% | max response (NIH3T3) -1.38% | Potency (HEK293T)

COc1ccccc1CC(C(=O)O)N(C)C(=O)c1ccccc1 (stereo not given)
inactive: outcome (HEK293) | max response (HaCat) 1.79% | max response (KB-3-1) 2.61% | max response (NIH3T3) -9.18% | Potency (HEK293T)

CC12CCC3c4ccc(O)cc4CCC3C1CCC2OC1OC(C(=O)O)C(O)C(O)C1O (stereo not given)
inactive: outcome (HEK293) | max response (HaCat) 2.12% | outcome (KB-3-1) | max response (NIH3T3) 1.3% | Potency (HEK293T)

C=C1CC[C@@H]2[C@](C)(CC[C@H](O)[C@@]2(C)CCC=C(C)C)[C@@H]1Cc1c[nH]c2ccccc12
inactive: outcome (HEK293) | max response (HaCat) -2.84% | max response (KB-3-1) 1.09% | outcome (NIH3T3) | Potency (HEK293T)
